Bioassay records from PubChem BioAssay.
HCV inh – blocks hepatitis C virus; Huh7.5.1 HCVcc-Cre infection, luciferase reporter, 44 h; Potency, µM (titrated, usually from 41.8 µM), usual class: inhibitors; 340,000 tested, 3.4% active; active = well fitted inhibition curve with a large enough effect; inconclusive = small, poorly fitted or top-dose-only effect, or another doubt; inactive = no such curve, though single readings can be large or run the other way
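Cells seeded at 1,000/well and cultured 4 h, then compounds added followed by HCVcc-Cre virus (~0.5 moi). After 44 h further culture, luciferase substrate was added, plates held 15 min at room temperature, and luminescence read for 15 sec.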
Vaccinia Venus – inhibitors of vaccinia virus (Venus reporter) | Vaccinia virus Venus reporter expression, fluorescence | Potency, µM (series often up to 36.5 µM), most hits filed as inhibitors | 330,000 tested, 0.46% active | AID 720580; calls by dose curve; tested in A549 cells; also: nearly all actives have a fitted effect of over 30% in size
Lassa entry inh – inhibitors of Lassa virus binding or cell entry; Lassa virus pseudotype entry inhibition, cell reporter; Potency, µM (doses to about 37.9 µM), usual class: inhibitors; 300,000 tested, 1.2% active; AID 540256; calls by dose curve; tested in HEK293 cells; also: nearly all actives have a fitted effect of over 50% in size
Vaccinia mCherry – inhibitors of vaccinia virus infection (mCherry reporter signal); Vaccinia virus mCherry reporter infection, fluorescence; 310,000 tested, 0.63% active; Potency, µM (top dose mostly 36.5 µM), hits mostly inhibitors; calls by dose curve; tested in A549 cells; also: nearly all actives have a fitted effect of over 35% in size
Marburg entry inh – blocks Marburg virus binding to or entry into cells | 300,000 tested, 1.8% active | Potency, µM (top dose mostly 37.8 µM), most hits filed as inhibitors | AID 540276 | Marburg virus pseudotyped entry inhibition, cell reporter; calls by dose curve; tested in HEK293 cells
Numbers stand for hits; – = inactive; ? = inconclusive; · = not tested or not shown. This is a sample that favours compounds with a hit; in the whole collection about 4.6% have one here.

SMILES	HCV inh	Vaccinia Venus	Lassa entry inh	Vaccinia mCherry	Marburg entry inh
Cc1ccc(NC(=O)C2=C(c3ccccc3)S(=O)(=O)CCS2(=O)=O)cc1	11µM	?	?	?	?
CC(C)c1ccc2c(c1)C(N1CCN(C)CC1)Cc1cccnc1S2 (stereo unspecified)	?	–	–	–	11µM
CCN(CC)c1ccc(CNc2nc3ccccc3n2CCN2CCOCC2)cc1	?	–	–	–	11.2µM
Cc1cccc(N2CCN(C(=O)C3CCC(CNS(=O)(=O)c4cccs4)CC3)CC2)c1C (stereo unspecified)	7.9µM	?	?	?	?
Cc1ccc(S(=O)(=O)N[C@@H](CCc2ccccc2)CC(=O)C(C)(C)C)cc1	·	·	·	·	–
Cc1cc(S(=O)(=O)c2ccc(Cl)cc2)nc(S(=O)(=O)c2ccc(Cl)cc2)c1C#N	·	11.2µM	·	11.2µM	·
CCCOc1ccc(/C=C/C(=O)Nc2sc(C)c(C)c2C(=O)OCC)cc1OC	·	–	–	–	·
CC(=O)Nc1ccc(NC(=O)COC(=O)c2cc([N+](=O)[O-])ccc2N2CCOCC2)cc1	–	–	–	–	–
CCOc1ccc(-n2nc(CO)c(C(=O)NCc3ccc(Cl)cc3)n2)cc1	·	–	?	–	–
CCN1CCN(Cc2ccc(NC(=O)c3cc(NC(=O)c4cc(C)on4)cc(OC)c3)cc2C(F)(F)F)CC1	?	?	·	–	·
CCN1CCCC1CNC(=O)c1cnn(-c2ncc3c(n2)-c2ccc(OC)cc2CC3)c1C1CC1 (stereo unspecified)	·	–	·	–	·
C[C@]12CCC(=O)C=C1CCC1C2CC[C@@]2(C)C1CC[C@]2(C)O (stereo partly specified)	–	–	?	–	?
CCC(CO)Oc1cc(NCc2ccc(Cl)cc2)c2ncn(C(C)C)c2c1 (stereo unspecified)	2.2µM	–	·	–	·
Cc1ccc(/C=N/Nc2cccc(C(=O)O)c2)s1	–	–	1.6µM	–	1.1µM
N#Cc1c[nH]n2c(NC3CCCC3)c(-c3ccc(Cl)cc3)nc12	·	–	–	–	1.4µM
N#Cc1ccc(C(=O)Nc2ccccc2-c2nc3ccccc3s2)c(F)c1	·	–	–	–	–
CCN(CC)c1c([N+](=O)[O-])c(=O)n(C)c2ccccc12	–	–	–	–	?
CCc1ccc(CNC(=O)c2cccc(-n3cnc4cccnc43)c2C)cc1	·	–	?	–	·
Cc1cccc(NC(=O)c2ccc3c(=O)n4c(nc3c2)CCCCC4)n1	14.1µM	–	?	–	?
C/C=C(\C)C(=O)NCCN1C2=NC[C@H](Cc3ccccc3)N2C[C@@H]1Cc1ccc(OC)cc1	–	–	·	–	·
C/C(=N\NC(=O)c1c(C)nc2ccccn12)c1ccc(O)cc1O	6.31µM	?	–	?	–
COc1ccc(-c2noc(-c3ccccc3C(=O)NCc3ccco3)n2)cc1OC	5.62µM	–	–	–	?
CCOc1ccc2c(c1)c(=O)c(C(=O)c1ccc(CC)cc1)cn2CC(=O)Nc1cccc(Cl)c1	·	–	–	–	–
O=C(CCl)NCc1cc(-c2ccc(Cl)cc2)no1	11µM	?	?	10µM	?
Cc1ccc(/C(=N\O)c2oc3c(C)c4oc(=O)cc(C)c4cc3c2C)cc1	5.6µM	?	0.37µM	?	2.9µM
SMILES	HCV inh	Vaccinia Venus	Lassa entry inh	Vaccinia mCherry	Marburg entry inh
C[n+]1ccc(/C=C/c2ccc(Br)cc2)cc1	?	?	–	?	?
CCOc1c2ccc(C(=O)NCCc3ccc(C)cc3)cc2nn1CC	–	–	·	–	·
COc1cc(=O)n2c(c1C(=O)NCc1ccco1)CCN(C(=O)c1ccccc1-c1ncc[nH]1)CC2	·	–	·	–	·
CC(C)C[C@H]1CN=C(Nc2ccccc2)N1CC1CCC(C(C)(C)C)CC1 (stereo partly specified)	11.2µM	?	·	28.2µM	·
CCOC(=O)[C@@H]1CSc2[nH]c(=O)sc2[C@@H]1c1ccccc1	·	·	·	·	–
O=C(Nc1cccc(S(=O)(=O)c2cccc(NC(=O)C3CC3)c2)c1)C1CC1	5.6µM	?	21µM	–	?
CCN(CC)CCNC(=O)C1=C(OC)CC(N)=C(Cl)C1	·	·	·	·	–
O=C(O)/C=C/c1ccc([N+](=O)[O-])o1	–	–	–	–	?
CCC[C@H]1CN(Cc2cccnc2)C(=O)[C@H]1CC(=O)Nc1ccc(Br)cc1	·	·	–	·	·
CS(=O)(=O)c1ccc(CNC(=O)C2(C(F)(F)F)CC(CCCO)CCCO2)cc1 (stereo unspecified)	?	?	·	11µM	·
O=C(Nc1cc(Sc2ccccn2)cc([N+](=O)[O-])c1)c1ccc(Cl)cc1	10µM	10µM	?	·	?
Cc1ccc(S(=O)(=O)C=CS(=O)(=O)c2ccc(C)cc2)cc1	·	–	·	?	·
COc1ccc(CC(=O)Nc2cccc(SC)c2)cc1OC	4µM	–	?	–	?
COc1ccc2[nH]c3c(c2c1)CCN1C(=O)C(CC(=O)NCCC2=CCCCC2)C[C@H](C(=O)N2CCOCC2)[C@@]31C (stereo partly specified)	?	?	·	–	·
COc1cccc(-c2nnc(NC(=O)c3ccc4ncsc4c3)o2)c1	?	–	–	–	10µM
Cc1ccc([C@H]2C[C@H](O)[C@@H](n3cc(-c4ccc(F)cc4)nn3)CN2CC2CCCCC2)cc1	·	–	28.1µM	–	·
O=c1nc(N/N=C/c2c[nH]c3ccccc23)cn[nH]1	–	–	?	–	8.9µM
O=S1CCCS[C@@H]1c1cccnc1 (stereo partly specified)	·	·	·	·	–
COc1ccc(OC)c(CNc2ncc(-c3ccc(Cl)cc3)n2C)c1	·	–	–	–	–
COC(=O)[C@@H]1CCCN1Cc1ccc2c(c1)CN(Cc1cccn1-c1ncccn1)CCO2	·	–	·	–	·
Cc1cc(C)n(-c2ccc(C(=O)Nc3ccc(S(=O)(=O)N(C)C)cc3)cc2)n1	?	–	?	–	?
O=C(Nc1nc(-c2ccccc2)cs1)c1ccc2c(=O)n3c(nc2c1)CCCCC3	2.51µM	·	·	·	–
CC(C)Oc1ccc(CNC(=O)c2ccc(CS(=O)c3cccc(Cl)c3)o2)cc1 (stereo unspecified)	·	–	–	–	·
c1ccc(Nc2ncnc3ccc(-c4ccc5c(c4)OCO5)cc23)cc1	·	–	·	–	·
O=C(C1CCN(CCCc2ccccc2)CC1)N(CCc1ccccc1)Cc1ccccc1	?	?	11µM	?	?
SMILES	HCV inh	Vaccinia Venus	Lassa entry inh	Vaccinia mCherry	Marburg entry inh
CCN1CCc2c(C#N)c(NCc3ccccc3)nc(N(CC)CC)c2C1	?	·	14.6µM	·	?
O=C(N/N=C/c1cccc([N+](=O)[O-])c1)c1cc2ccccc2o1	11µM	–	–	–	?
COc1ccc(Br)c(/C=N/NC(=O)COc2ccc(-c3ccccc3)cc2)c1	7.9µM	–	–	–	–
CCOC(=O)[C@]12Cc3cc(Cl)ccc3[C@H]1N(C1CCCCC1)C(=O)c1cc(OC)ccc12	·	3.5µM	·	?	·
Cc1noc(/C=C/c2ccco2)c1S(=O)(=O)N1CCC(C(=O)N2CCc3ccccc3C2)CC1	11µM	·	?	·	–
N#Cc1ccc(C(=O)NNC(=O)c2cccc(S(=O)(=O)N3CCOCC3)c2)cc1	–	–	–	–	–
COc1cc(C)c2ccccc2n1	·	–	·	–	·
Cc1ccc2c3c(cccc13)-c1ccccc1C2=O	5.6µM	–	?	–	–
